HCMV antiviral = inhibitors of human cytomegalovirus | HFF cells, HCMV-luciferase reporter, 72 h; active compounds read low | activity change, negative = inhibition, % at 57.5 µM | 410,000 tested, 4.5% active; in the data active = activity change below about -60%; inconclusive = no clear call, values can overlap the other calls; inactive = above about -39%
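Two-dose cell screen: HFF monolayers treated with compounds and infected with luciferase-expressing HCMV at 1 PFU/cell, 72 h at 37C, then lysed for luciferase measurement.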
VACV mCherry inh = inhibitors of vaccinia virus infection (mCherry reporter signal); Potency, µM (doses to about 36.5 µM), inactives show at the top dose activity change, negative = inhibition, hits mostly inhibitors; Vaccinia virus mCherry reporter infection, fluorescence; 310,000 tested, 0.63% active; calls by dose curve; tested in A549 cells; also: potency is read from the fitted curve at half-maximal effect; nearly all actives have a fitted effect of over 35% in size
HCV inh = HCV inhibition | Huh7.5.1 HCVcc-Cre infection, luciferase reporter, 44 h | Potency, µM (highest dose often 41.8 µM), without a hit: at the highest dose activity change, negative = inhibition, most hits filed as inhibitors | 340,000 tested, 3.4% active; also: potency is read from the fitted curve at half-maximal effect
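Whole-lifecycle infectious HCVcc-Cre system; cells 1,000/well, compound then virus (~0.5 moi) added 4 h after plating, 44 h culture. Luciferase read 15 sec following 15 min substrate incubation, room temp.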
FBPA Giardia inh = blocks Giardia fructose-bisphosphate aldolase activity. A8B2U2. purified Giardia FBPA. Potency, µM (doses to about 59.6 µM), without a hit: at the top dose activity, negative = inhibition, usual class: inhibitors. 290,000 tested, 0.71% active; also: potency is read from the fitted curve at half-maximal effect; nearly all actives have a fitted effect of over 55% in size
Target sequence (A8B2U2 whole entry, looked up): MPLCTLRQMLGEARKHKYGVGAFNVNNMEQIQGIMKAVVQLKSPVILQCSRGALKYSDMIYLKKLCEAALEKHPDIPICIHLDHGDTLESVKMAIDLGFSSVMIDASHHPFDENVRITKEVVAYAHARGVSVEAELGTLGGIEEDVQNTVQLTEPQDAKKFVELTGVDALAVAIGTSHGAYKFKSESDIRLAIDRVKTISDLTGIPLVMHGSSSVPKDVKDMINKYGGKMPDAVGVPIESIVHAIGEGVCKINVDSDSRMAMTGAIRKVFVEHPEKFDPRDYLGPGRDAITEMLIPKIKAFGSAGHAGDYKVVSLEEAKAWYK
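40 nM FBPA preincubated 10 min at RT with compound (up to 57.5 uM final), then substrate plus GAPDH/TPI/NAD/arsenate coupling and diaphorase/resazurin added. Fluorescence read after 20 min at RT, 525/598 nm.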
FMDV antiviral = antivirals against foot and mouth disease virus; FMDV antiviral cell-based qHTS; Potency, µM (series often up to 57.9 µM), inactives show at the highest dose activity change, negative = inhibition, most hits filed as inhibitors; 410,000 tested, 1.2% active; calls by dose curve; tested in HEK293T cells; also: read-out not given here; potency is read from the fitted curve at half-maximal effect; nearly all actives have a fitted effect of over 45% in size
VACV Venus inh = vaccinia inhibition (Venus reporter); Vaccinia virus Venus reporter expression, fluorescence; AID 720580; 330,000 tested, 0.46% active; Potency, µM (highest dose often 36.5 µM), for inactives: top-dose activity change, negative = inhibition, usual class: inhibitors; calls by dose curve; tested in A549 cells; also: potency is read from the fitted curve at half-maximal effect; nearly all actives have a fitted effect of over 30% in size
* hit, by the source's call; i = inactive; ? = inconclusive; . = no result given; ! = not confirmed by another sample; [ ] = remark or other dose. Sampled rows, rich in hits. Any-hit rate of the full collection: about 7.5%. Unless noted, calls follow the shape of the dose curve; as a rule, active = well fitted curve in the direction sought with a large enough effect; inconclusive = small, poorly fitted or top-dose-only effect, or another doubt; inactive = no such curve, though single readings can be large; an effect the other way counts as inactive or inconclusive. % is scaled to controls: 0 for no effect and ±100 for the full control effect.

SMILES | HCMV antiviral | VACV mCherry inh | HCV inh | FBPA Giardia inh | FMDV antiviral | VACV Venus inh
CCOC(=O)C(=CNc1ccccc1Cl)C(=O)OCC | -61* | -10% | ? | 2% | -2% | ?
CCC(C)c1ccccc1OCCn1c(CCNC(=O)C2CCCCC2)nc2ccccc21 (stereo not given) | . | -21% | . | . | . | -10%
CC(=O)c1cccc(NC(=O)NC2CC3CCCC(C2)N3CC(C)C)c1 (stereo not given) | 39 | . | -6% | 7% | 17% | .
O=C(O)c1cccc(N2C(=O)C=CC2=O)c1 | -17 | -19% | . | . | -14% | -9%
Cc1cccc(CN(C(=S)Nc2c(C)cccc2C)c2cccnc2)c1 | 0 | -18% | 3% | -11% | -8% | -7%
O=C(Nc1ccccc1)Nc1nnc(SCC(=O)N2CCCCC2)s1 | 2 | -8%[7.34 µM] | . | . | ? | -7%[7.34 µM]
Cc1cc(OCC(=O)Nc2ccc(N3CCCC3)cc2)cc(C)c1Cl | 70 | . | ? | -6% | -15% | -9%
COC(=O)c1ccc(NC(=O)CCN2C(=O)CSC2=O)cc1 | 19 | -5% | 15% | 1% | 36% | -8%
CCCCSc1nc(-c2ccc(OC)cc2)ccc1C#N | 2 | -3% | . | . | -4% | -2%
O=C(Nc1ccc(F)c(F)c1)c1ccc(-n2cncn2)c([N+](=O)[O-])c1 | -18 | . | 22µM* | . | -14% | .
COc1ccc2nc(Nc3nc(CSc4nc5ccccc5[nH]4)cc(=O)[nH]3)nc(C)c2c1 | -98* | ? | 14µM* | 0% | ? | ?
O=C(NNC(=O)C12CC3CC(CC(C3)C1)C2)c1ccccc1O | -9 | 10µM* | 11% | . | 10% | ?
CCCN(CC(=O)Nc1ccccc1OC)C(=O)c1ccc2[nH]c3c(c2c1)CC(C)CC3 (stereo not given) | -4 | ? | 7.9µM* | . | ? | ?
COc1cccc(NC(=O)c2ccc(NCCCN3CCC(C)CC3)c([N+](=O)[O-])c2)c1 | -24 | i | ? | 2% | -3% | -16%
Cc1ccc(C)c(N2CCN(C(=O)CN3C(=O)c4ccccc4C3=O)CC2)c1 | 0 | -3% | 19% | 2% | ? | -6%
COc1ccc(C(=O)Nc2ccc(Nc3ccccc3)cc2)cc1Br | -33 | -21% | 8.9µM* | . | ? | -18%
CN(Cc1ccccc1)C(=O)c1ccc(NC(=O)Cc2ccc(NC(=O)C3CCCN(S(=O)(=O)c4cccc([N+](=O)[O-])c4)C3)cc2)cc1 (stereo not given) | 4 | ? | 13µM* | . | -29% | -19%
CCn1c2ccccc2c2cc(/C=N/n3cnnc3)ccc21 | -24 | -21% | 7.9µM* | -3% | . | ?
Cc1cc(C(=O)N2CCCC(N3CCN(c4cccc(C(F)(F)F)c4)CC3)C2)no1 (stereo not given) | 3 | -12% | 7% | . | -16% | -23%
C[C@@H]1CN([C@@H](C)CO)C(=O)CCCn2cc(nn2)CO[C@H]1CN(C)C(=O)c1ccc2ccn(C)c2c1 | 12 | -11% | . | . | -14% | -9%
CCOC(=O)C1CCCN(c2c(Nc3cccc(C)c3)c(=O)c2=O)C1 (stereo not given) | -7 | -12% | 3% | 1% | -3% | 1%
COc1ccccc1CN(C)CC(=O)c1c(C)[nH]c2ccccc12 | . | -14% | . | . | . | -17%
COc1ccccc1CNc1nc(NCc2cccs2)nc2ccsc12 | ? | -23% | . | . | ? | -15%
CCOc1ccc(C(=O)NCC(=O)N2CCC3CCCCC3C2)cc1OCC (stereo not given) | 2 | -25% | 0% | -3% | -10% | ?
Cc1ccc(CS(=O)(=O)c2ncc(Cl)c(C(=O)Nc3nc4ccc(F)cc4s3)n2)cc1 | -93* | ? | . | . | ? | ?
COc1ccccc1-n1c(/C=C/c2c(C)n(C)c3ccccc23)nc2ccccc2c1=O | -85* | -24% | . | . | ? | -7%
Cn1c(CN2CCOCC2)nc2cc(NC(=O)c3ccc(F)cc3)ccc21 | -75* | -4% | ? | -13% | . | -15%
CCOC(=O)Nc1nnc(-c2ccc(OC)cc2)s1 | 25 | i | 1% | 3% | . | -14%
NCCC(=O)N1c2ccccc2Sc2ccc(Cl)cc21 | 35 | . | ? | 13% | -26% | .
COc1ccc(CCNC(=O)C(NS(=O)(=O)c2cccc3nsnc23)C(C)C)cc1OC (stereo not given) | -8 | . | -2% | . | 10µM* | .

Screening results deposited in PubChem BioAssay by National Center for Advancing Translational Sciences (NCATS).
